MCL1-BIM inh: MCL1-BIM-BH3 interaction inhibition (human); Q07820; GST-MCL1 / FITC-Bim-BH3 fluorescence polarization; inhibition, % at 10.9 µM; 0.68% of 320,000 active; AID 2057;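 active means inhibition above the mean inhibition of all tested compounds plus 3 SD, set per campaign, cut at about 40% in these data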;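 further: higher means more loss of mP so more displacement of Bim peptide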
Target sequence (Q07820 whole entry, looked up): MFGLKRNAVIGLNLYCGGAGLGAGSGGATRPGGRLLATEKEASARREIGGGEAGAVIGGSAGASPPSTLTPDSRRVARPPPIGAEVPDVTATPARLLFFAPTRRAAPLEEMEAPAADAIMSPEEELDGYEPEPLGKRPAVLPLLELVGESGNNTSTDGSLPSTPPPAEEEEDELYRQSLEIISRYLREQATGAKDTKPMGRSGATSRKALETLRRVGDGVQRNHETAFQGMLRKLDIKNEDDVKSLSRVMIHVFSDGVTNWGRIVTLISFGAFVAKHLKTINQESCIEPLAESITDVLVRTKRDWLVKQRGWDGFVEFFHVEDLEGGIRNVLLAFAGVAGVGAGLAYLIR
CR mimetic SO: caloric restriction mimetics inhibiting age-related superoxide in yeast; S. cerevisiae aged cells, superoxide DHE fluorescence; active compounds read low; superoxide response (% of plate mean), % at 10 µM; 0.18% of 330,000 active; AID 2690;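 active means superoxide response under a set limit, about three screen SD below normal, cut at about 65% in these data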;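 further: yeast aged for seven days with compound at 30 °C before DHE staining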
LANA-H2B inh: blocks KSHV LANA binding to histone H2A/H2B. Q9QR71. cell-free LANA-H2A/H2B peptide, fluorescence polarization. inhibition, % (concentration not given with the values). 0.6% of 320,000 active. AID 2629; in the data active means inhibition mostly above about 10%, no sharp cut-off; inactive means mostly below about 6.7%
MEX-5 binding: C. elegans MEX-5 TCR-2 RNA binding activity; MEX-5/FITC-TCR2 RNA binding, fluorescence polarization; active compounds read low; AID 1832; 0.38% of 300,000 active; activity score (negative = inhibition of binding), % at 10 µM;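 active means inhibition past about -25% in most replicates, and total fluorescence under double the plate's negative control median, limit read from the data; inconclusive means replicates evenly split on the limit, or fluorescence at least double controls; inactive means too little inhibition in most replicates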
GLD-1 TGE inh: GLD-1-TGE RNA interaction inhibition (C. elegans); purified GLD-1 + fluorescein TGE RNA, fluorescence polarization; inhibition, % at 5.96 µM; 0.44% of 320,000 active; AID 2280;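 active means percent inhibition above a per-plate cutoff, the plate mean of test compounds plus 3 SD, cut at about 30% in these data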
Bcl-xL primary: blocks human Bcl-xL binding to Bim BH3 peptide; GST-Bcl-xL / FITC-Bim BH3 peptide fluorescence polarization; inhibition, % at 10.9 µM; 0.7% of 320,000 active; AID 2129;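 active means inhibition above the mean of all tested compounds plus 3 SD, cutoff set per campaign, cut at about 30% in these data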;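 further: inhibitors lower millipolarization by displacing the labeled peptide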
Target sequence (Q07817 whole entry, looked up): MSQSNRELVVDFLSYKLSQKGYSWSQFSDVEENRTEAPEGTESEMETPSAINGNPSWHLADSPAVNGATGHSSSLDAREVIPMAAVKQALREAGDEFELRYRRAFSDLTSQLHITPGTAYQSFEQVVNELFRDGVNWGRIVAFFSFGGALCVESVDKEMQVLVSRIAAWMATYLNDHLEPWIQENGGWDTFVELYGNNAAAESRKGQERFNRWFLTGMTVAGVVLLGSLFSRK
Bcl-xL conf: counter-screen for MCL1 inhibitors: confirmation of human Bcl-xL inhibitors. shares compounds with MCL1-BIM inh. GST-Bcl-xL / FITC-Bim BH3 peptide FP binding. inhibition, % at 10.9 µM. 54% of 1,700 active. AID 2166;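 active means inhibition above a cutoff equal to the mean inhibition of all tested compounds plus 3 SD, cut at about 30% in these data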
MCL1 inh confirm: confirmation of human MCL1 and BIM-BH3 interaction inhibitors; GST-MCL1 / FITC-Bim-BH3 fluorescence polarization; shares compounds with MCL1-BIM inh; 61% of 1,700 active; AID 2168; inhibition, % at 10.9 µM;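 active means inhibition above the average of all tested compounds plus 3 SD, cut at about 40% in these data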
Hits are given with their value; – = inactive; ? = inconclusive; · = not tested or not shown; + = active, no number. Hits are enriched below; roughly 1.9% of the tested compounds scored in any of these assays.

SMILES	MCL1-BIM inh	CR mimetic SO	LANA-H2B inh	MEX-5 binding	GLD-1 TGE inh	Bcl-xL primary	Bcl-xL conf	MCL1 inh confirm
O=C(COC(=O)c1ccc([N+](=O)[O-])s1)Nc1ncc(C(F)(F)F)cc1Cl	+	–	–	–	–	–	–	–
CCN(CC)C(=O)CSc1nnc2nnc3cc(OC)ccc3n12	148	–	–	-77	120	138	124	159
Cc1ccc(S(=O)(=O)N(C)c2ccc(C(=O)NCC(c3ccco3)N(C)C)cc2)cc1 (stereo unspecified)	–	–	35	·	–	–	·	·
COCCN1CCN(C(=O)c2cc(COc3cc(C)ccc3C)on2)CC1	–	–	–	–	–	–	·	·
COc1ccc(NC(=O)COc2ccc(N(C)S(=O)(=O)c3ccc(Cl)cc3)cc2)cc1	–	–	–	·	–	–	·	·
O=C(C[C@@H]1C/C=C\CC[C@@H](Cc2ccc(F)cc2)C(=O)OC[C@@H]2CCCN2C1=O)N[C@H](CO)Cc1ccccc1	·	–	·	·	–	·	·	·
O=C(CSc1nnnn1-c1ccccc1)NCCCN1CCCC1=O	·	–	–	·	–	·	·	·
CC1CN(S(=O)(=O)c2ccc(C(=O)OCc3ccc(C#N)cc3)cc2)CC(C)O1 (stereo unspecified)	–	–	–	·	–	–	·	·
COC(=O)C1=C(CSc2nc3c(cc2C#N)CN(C)CC3)OC(N)=C(C#N)C1c1ccc(F)cc1 (stereo unspecified)	74	–	–	–	–	58	–	–
O=C(NCc1ccccn1)c1cccc(NS(=O)(=O)c2cccc(Cl)c2)c1	–	–	–	–	–	–	·	·
CCN(CC)c1ccc(NC(=O)CSc2nc3nc(C)cc(C)c3c(=O)[nH]2)cc1	–	–	·	–	–	–	·	·
CC1C2C(C)N(C)C(=O)N(C)C2N(C)C(=O)N1C (stereo unspecified)	85	–	–	-40	41	81	74	90
COc1cccc(C(=O)OCC(=O)Nc2sc3c(c2C(N)=O)CCC3)c1O	50.3	–	·	·	–	–	–	44.8
Oc1ccc(/C=N/Nc2cc(N3CCCC3)nc(N3CCCC3)n2)cc1O	47.9	–	–	–	–	–	–	–
O=C1C2CC=C(Cl)CC2C(=O)N1CCCCCCN1C(=O)C2CC=C(Cl)CC2C1=O (stereo unspecified)	40.2	–	–	-28.4	–	–	32.7	55.1
CN(C(=O)Cn1cnc2sccc2c1=O)C1CCCCC1	–	–	–	·	–	–	·	·
CNS(=O)(=O)c1cc(Cl)ccc1Sc1ccccc1C(=O)O	–	–	–	–	–	–	·	·
O=c1c2ccccc2nc(-c2ccco2)n1Cc1ccccc1	–	–	–	–	–	–	·	·
O=C1CC(/C=C/c2ccco2)=Nc2ccccc2N1	60.2	–	–	–	–	49.6	32.3	45.0
Cc1cccc(NC(=O)CCCN=C2NS(=O)(=O)c3ccccc32)c1C	–	–	–	·	–	–	·	·
Cc1n[nH]c(=O)c2c(NC(=O)CSc3nnc(-c4ccco4)n3C)oc(C)c12	–	–	92	·	–	–	·	·
COCCn1c(SCC(=O)N2CCCC2=O)nc2sc(C)c(C)c2c1=O	75.9	–	–	–	–	–	–	–
CC1CCCC(C)N1C(=O)COC(=O)c1ccc2c(c1)OCO2 (stereo unspecified)	–	–	–	–	–	–	·	·
O=[n+]1c2c(n([O-])c3cc(F)c(N4CCCC4)cc31)CCCC2	+	–	–	?	144.5	181.5	173.2	+
O=C(COc1ccc(F)cc1)OCCN1CCOCC1	–	–	34	–	–	–	·	·
SMILES	MCL1-BIM inh	CR mimetic SO	LANA-H2B inh	MEX-5 binding	GLD-1 TGE inh	Bcl-xL primary	Bcl-xL conf	MCL1 inh confirm
CC(=O)c1cccc(S(=O)(=O)NCCC(=O)NC2CCCCCC2)c1	–	–	–	·	–	–	·	·
COc1ccc(OCC(=O)NNC(=O)c2ccc3c(=O)n4c(nc3c2)CCC4)cc1	–	–	–	–	–	–	·	·
CN(Cc1ccc(Br)s1)C(=O)CNC(=O)c1ccc2c(c1)OCO2	–	–	–	·	–	–	·	·
Cc1ccccc1-n1nc2c(c1NC(=O)c1ccc3c(c1)OCO3)CS(=O)(=O)C2	–	–	–	–	–	–	·	·
CCCCC1=CC2=CC(=O)C(C)(OC(=O)c3ccco3)C(=O)C2=CO1 (stereo unspecified)	49	·	–	-36	62	43	33	62
Cc1ccccc1NS(=O)(=O)c1ccc(C(=O)NCC(c2ccccc2)N(C)C)cc1 (stereo unspecified)	–	–	–	–	–	–	·	·
Cc1ccccc1OCC(=O)OCC(=O)Nc1ccc(Cl)cn1	–	–	·	·	–	–	·	·
COC/C=C/C1=CC2=CC(=O)C(C)(O)C(=O)C2=CO1 (stereo unspecified)	64	–	–	-47	–	–	·	·
CC(C)(C)OC(=O)C[C@H]1C/C=C\C[C@H](CC(=O)N(CCO)Cc2ccccc2)C(=O)N2CCC[C@H]2COC1=O	·	–	–	·	–	·	·	·
C#CCN1c2ccccc2Sc2cccnc21	+	–	–	–	92.5	+	–	–
Cc1ccc(C(=O)CCC(=O)Nc2cc(C)ccn2)cc1	–	–	–	·	–	–	·	·
CN(C)c1nc(-c2cn(CCC#N)c3ccccc23)cs1	68.7	–	–	–	34.4	65.2	34.4	49.0
COC(=O)CCCC1=CC2=CC(=O)C(C)(OC(=O)c3ccc(Cl)nc3)C(=O)C2=CO1 (stereo unspecified)	66	–	–	-35	57	55	46	69
Cc1ccnc(NC(=O)CNC(=O)c2ccc(Br)o2)c1	–	–	–	–	–	–	·	·
N#CC1=C(N)n2c(s/c(=C\c3ccco3)c2=O)=C(C#N)C1c1ccco1 (stereo unspecified)	55.3	–	–	–	–	43.5	104.0	149.7
CC(=O)c1cn(S(=O)(=O)c2ccccc2)c2ccccc12	–	–	–	–	–	–	·	·
COC(=O)C1=C(C)N(C)C(=O)NC1c1cc2c(cc1[N+](=O)[O-])OCO2 (stereo unspecified)	54	–	–	–	–	59	44	40
C=CCNc1nc(N2CCCCC2)c(C#N)c2c1CN(Cc1ccccc1)CC2	–	–	–	–	–	–	·	·
CSc1cccc(NC(=O)CCS(=O)(=O)c2cccc3nonc23)c1	–	–	–	–	–	–	·	·
O=c1[nH]cnc2sc3c(c12)CN(Cc1ccccc1)CC3	58	–	–	–	–	73	–	–
Fc1ccc(C2Nc3cccc4cccc(c34)N2)cc1	40.5	–	–	–	–	–	–	–
CN1CCN(C(=O)c2ccc3c(c2)NC(=O)/C(=C/c2ccccc2)S3)CC1	–	–	–	–	–	–	·	·
CC(C)CN(C(=O)CCNC(=O)c1ccc(Cl)cc1)C1CCS(=O)(=O)C1 (stereo unspecified)	·	–	–	·	–	·	·	·

Assay outcomes from PubChem BioAssay.
